# Screening data (PubChem BioAssay)
# The list is not random: actives were taken first. Their share in the collection is about 1.2%.
# GSH bead fluor – GSH bead compound fluorescence profile; GSH beads flow cytometry, compound fluorescence 488/530 nm; hits give high values; fluorescence (KMESF) at 10 µM; actives 0.25% (n = 190,000); AID 1776; in the data active = fluorescence above about 89;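 note: glutathione beads carrying GST-tagged Bcl family fusion proteins plus one bare bead set; values are compound well signal with DMSO vehicle wells as background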
# RGS7-Gao reg – regulators of human RGS7-Galphao interaction | AID 1439 | Multiplexed bead flow cytometry, RGS7-Galphao binding; actives lie on both sides | P09471 | actives 0.35% (n = 220,000) | binding response (% of control), % at 10 µM; in the data active = binding response below about 49% or above about 150%; inconclusive = no clear call, values can overlap the other calls; inactive = in between;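 note: fluorescent Galphao held in activated GDP-AlF4 state binding bead-coupled RGS7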
# Target sequence (P09471 whole entry, looked up): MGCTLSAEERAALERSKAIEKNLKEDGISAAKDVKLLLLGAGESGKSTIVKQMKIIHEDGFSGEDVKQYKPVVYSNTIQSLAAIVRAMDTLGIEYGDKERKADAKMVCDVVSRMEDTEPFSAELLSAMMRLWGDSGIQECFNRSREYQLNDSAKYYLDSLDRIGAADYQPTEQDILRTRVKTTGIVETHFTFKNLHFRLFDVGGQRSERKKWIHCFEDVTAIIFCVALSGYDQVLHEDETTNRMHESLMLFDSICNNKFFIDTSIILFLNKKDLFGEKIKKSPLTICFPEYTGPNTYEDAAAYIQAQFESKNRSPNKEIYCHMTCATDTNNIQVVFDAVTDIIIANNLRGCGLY
# RGS16-Gao – regulators of human RGS16-Galphao interaction | bead-based flow cytometry RGS16-Galphao binding, fluorescence; actives lie on both sides | actives 0.38% (n = 220,000) | binding response (% of control), % at 10 µM;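 note: Galphao activated by GDP with aluminum fluoride before binding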
# Target sequence (O15492 whole entry, looked up): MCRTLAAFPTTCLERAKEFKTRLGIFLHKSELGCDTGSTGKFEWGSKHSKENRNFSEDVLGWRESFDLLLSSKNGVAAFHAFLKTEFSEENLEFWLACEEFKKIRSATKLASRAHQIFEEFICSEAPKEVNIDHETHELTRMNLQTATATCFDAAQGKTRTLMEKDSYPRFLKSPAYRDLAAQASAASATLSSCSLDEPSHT
# Target sequence (P09471 whole entry, looked up): as the sequence (P09471 whole entry, looked up) above
# RGS4-Gao reg – human RGS4-Galphao interaction regulation. P09471. Multiplexed bead flow cytometry, RGS4-Galphao binding; actives lie on both sides. binding response (% of control), % at 10 µM. actives 0.33% (n = 220,000). AID 1415; in the data active = binding response below about 49% or above about 150%; inactive = in between;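 note: fluorescent Galphao activated with aluminum fluoride binding bead-coupled RGS4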
# RGS8-Gao – human RGS8-Galphao interaction regulation; AID 1423; P09471; actives 0.34% (n = 220,000); multiplexed bead flow cytometry, RGS8-Galphao binding; actives lie on both sides; response (percent of control binding), % at 10 µM; in the data active = response below about 60% or above about 140%; inactive = in between;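 note: Galphao activated as the GDP aluminium fluoride complex binding bead-coupled RGS8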
# Avidin fluor – compound fluoresces at 488/530 nm on avidin beads; compound fluorescence 488/530 nm, flow cytometry; hits give high values; fluorescence (KMESF) at 10 µM; actives 0.38% (n = 220,000); in the data active = fluorescence above about 47
# RGS-Gao – modulates binding between human RGS4 and Galphao; shares compounds with RGS16-Gao; multiplexed bead flow cytometry, RGS–Galpha-o binding; RGS4–Galpha-o binding response, % at 10 µM; actives 99% (n = 1,600);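 note: fluorescently labeled Galpha-o bound to GDP with aluminium fluoride binding biotinylated RGS beads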
# Avidin counter – counter-screen: compounds disrupting biotin binding to avidin beads. shares compounds with RGS16-Gao. streptavidin beads, fluorescein-biotin binding, flow cytometry. inhibition, % at 10 µM. 1,700 tested, under 10 active. AID 1783;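 active = inhibition above 50%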;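 note: median green fluorescence of gated singlet beads compared with DMSO control wells; 0% = DMSO wells and 100% = complete loss of bead fluorescence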
# RGS8-Gao single – RGS8-Galphao interaction regulation, single point confirmation. shares compounds with RGS16-Gao. bead-based flow cytometry RGS8-Galphao binding, fluorescence; actives lie on both sides. binding response (% of control), % at 10 µM. actives 3% (n = 1,700). AID 1836; in the data active = binding response below about 72% or above about 130%; inactive = in between;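 note: Galphao activated as GDP AlF4 complex before binding bead RGS8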
# RGS7-Gao confirm – RGS7-Galphao interaction regulation, single point confirmation. shares compounds with RGS16-Gao. actives 7.8% (n = 1,700). response (percent of control binding), % at 10 µM. AID 1837. bead-based flow cytometry RGS7-Galphao binding; actives lie on both sides; in the data active = response below about 75% or above about 130%; inactive = in between;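 note: fluorescent Galphao activated with GDP and aluminum fluoride binding bead-coupled RGS7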
# RGS16-Gao conf – RGS16-Galphao interaction regulation, single point confirmation; response (% of control binding), % at 10 µM; shares compounds with RGS16-Gao; bead-based flow cytometry, RGS16-Galphao binding; actives lie on both sides; actives 4% (n = 1,700); in the data active = response below about 74% or above about 130%; inactive = in between;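 note: Galphao activated as the GDP aluminium fluoride complex binding bead-coupled RGS16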
# RGS4-Gao single – confirmation of regulators of human RGS4-Galphao interaction | shares compounds with RGS16-Gao | RGS4-Galphao binding, multiplexed bead flow cytometry; actives lie on both sides | binding response (% of control), % at 10 µM | actives 4% (n = 1,700); in the data active = binding response below about 74% or above about 130%; inactive = in between
# RGS19-Gao single – RGS19-Galphao interaction regulation, single point confirmation; actives 5% (n = 1,700); bead-based flow cytometry RGS19-Galphao binding; actives lie on both sides; response (percent of control binding), % at 10 µM; shares compounds with RGS16-Gao; in the data active = response below about 50% or above about 160%; inactive = in between;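 note: 100% = no compound control and 0% = blank background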
# An asterisk follows results filed as active; i = inactive; ? = inconclusive; · = not tested or not shown; [ ] = dose if it differs, or a comment. Unless noted, the rule behind the calls is not given here.
SMILES,GSH bead fluor,RGS7-Gao reg,RGS16-Gao,RGS4-Gao reg,RGS8-Gao,Avidin fluor,RGS-Gao,Avidin counter,RGS8-Gao single,RGS7-Gao confirm,RGS16-Gao conf,RGS4-Gao single,RGS19-Gao single
CN(C)S(=O)(=O)N1C(=O)c2ccccc2C1=O,·,?,96.6,100.7,100.9,7,·,·,·,·,·,·,·
O=S(=O)(NCC1CCCO1)c1ccc(Cl)nc1 (centres undefined),·,·,·,·,·,·,·,-1.5,109.2,109.4,108.0,109.3,105.5
CCN(CC(=O)NC(C)(C)C)C(=O)CCl,11,104.3,97.5,102.6,99.2,17,·,·,·,·,·,·,·
CC(C)CCn1c(CN2CCN(Cc3ccccc3)CC2)nc2c1c(=O)[nH]c(=O)n2C,5,125.9,357.3,134.9,145.0*[activator],4,134.9*,2.1,96.3,93.5,95.5,95.6,87.0
Cc1ccnc(SCC(=O)c2cc3ccccc3o2)n1,14,?,98.7,100.7,99.8,9,·,·,·,·,·,·,·
Cc1cc(C)c(S(=O)(=O)/N=C2/C=C(Sc3ncn[nH]3)C(=O)c3ccccc32)cc1C,22,83.8,-0.4*,89.5,60.1,5,89.5*,·,·,·,·,·,·
O=C(c1cc2c(s1)-c1ccccc1S(=O)(=O)C2)N1CCN(Cc2ccccc2)CC1,19,276.5*[activator],106.9,132.3,92.8,151*,132.3*,0.0,101.5,96.8,103.2,101.4,101.0
CCN(CC)CCCNC(=O)C1c2cc(OC)c(OC)cc2C(=O)N(C)C1c1cccs1 (centres undefined),33,130.2,453.6,153.1*[activator],153.1*[activator],12,·,-0.9,105.2,98.1,110.3,103.4,103.4
Cc1ccc(NC(=O)Cn2cccc2C2=NC(c3ccccc3)CO2)cc1C (centres undefined),21,96.4,114.4,101.2,104.9,14,·,·,·,·,·,·,·
CCCCn1c(/N=C/c2ccc3c(c2)OCO3)nc2ccccc21,41,·,·,·,·,·,·,1.0,100.6,99.5,99.2,99.4,100.3
Cc1[nH]nc2c1C(c1ccsc1)C1=C(CC(C)(C)CC1=O)N2 (centres undefined),18,118.8,108.2,102.4,115.8,9,·,·,·,·,·,·,·
O=C(O)CCSc1ncnc2sc(-c3ccccc3)cc12,·,?,235.7*[activator],262.4*[activator],114.0,86*,·,-0.4,98.1,101.1,98.3,100.3,112.6
COc1cccc(C(=O)OCC(=O)Nc2cc(C)c(C)cc2[N+](=O)[O-])c1,14,103.8,111.4,108.1,102.0,9,·,·,·,·,·,·,·
CCOC(=O)c1sc(NC(=O)Nc2ccc(F)cc2)nc1C,4,91.4,24.9*,90.8,72.7,9,90.8*,0.9,98.9,104.6,101.6,105.0,102.7
CCc1cc2c(=O)c(-c3cnn(-c4ccccc4)c3)c(C)oc2cc1OCC(=O)Nc1cccc(C)c1,5,108.7,256.8*[activator],109.0,128.7,14,109.0*,-1.3,104.2,93.9,107.0,102.0,134.4
COc1ccc(C2SCC(=O)N2c2c(C)n(C)n(-c3ccccc3)c2=O)cc1 (centres undefined),6,105.8,109.5,100.7,102.4,17,·,·,·,·,·,·,·
CC(=O)c1ccc(NC(=O)C(C)N2CCN(C/C=C/c3ccccc3)CC2)cc1 (centres undefined),246*,150.8*[activator],154.3,161.7*[activator],106.9,38,·,-0.8,108.3,112.0,112.5,108.5,105.3
CCN(CC)S(=O)(=O)c1cccc(-c2nnc(SCC(=O)NC)n2CCc2ccccc2)c1,26,245.9*[activator],110.9,127.8,99.6,161*,127.8*,0.6,100.6,104.7,103.1,101.8,114.3
CCCC[n+]1ccn(-c2nc3ccccc3nc2[N-]S(=O)(=O)c2ccccc2)c1,40,·,172.5,133.5,101.3,·,·,0.0,101.0,98.8,102.3,98.7,93.4
CCOC(=O)C(NCCCO)c1ccccc1 (centres undefined),43,·,·,·,·,·,·,2.1,109.3,88.9,109.3,97.5,55.5
Cc1cc(C)cc(N(C(=O)Cc2cccs2)C(C(=O)NC2CCCC2)c2ccc(C)o2)c1 (centres undefined),17,·,·,·,·,·,·,-0.8,95.5,91.5,92.7,93.1,81.3
Cc1nc2ccccc2c(=O)n1/N=C/c1ccccc1,37,99.2,93.8,99.4,100.7,9,·,·,·,·,·,·,·
O=C(CCNC(=O)c1ccco1)Nc1ccc(N2CCOCC2)cc1,15,95.6,92.7,96.6,99.3,9,·,·,·,·,·,·,·
Cc1csc(NC(=O)CSc2nnc(CCNC(=O)c3ccc(Cl)c(Cl)c3)n2C)n1,35,·,·,·,·,·,·,-0.9,100.2,100.4,99.6,101.5,94.9
CCN1CC(CNCc2cn(-c3ccc(OC)cc3)nc2-c2ccccc2Cl)CC1=O (centres undefined),16,38.9*,43.2,48.2*,56.8*,2,·,0.1,98.6,84.1,95.6,88.5,100.0
SMILES,GSH bead fluor,RGS7-Gao reg,RGS16-Gao,RGS4-Gao reg,RGS8-Gao,Avidin fluor,RGS-Gao,Avidin counter,RGS8-Gao single,RGS7-Gao confirm,RGS16-Gao conf,RGS4-Gao single,RGS19-Gao single
O=c1cc(C(F)(F)C(F)F)oc2ccccc12,39,·,·,·,·,·,·,1.0,97.4,96.3,97.0,98.1,106.5
Cc1noc(C)c1C(=O)N1CCN(CCc2ccccc2)CC1,46,102.1,103.3,103.7,98.9,9,·,·,·,·,·,·,·
Cc1onc(-c2ccccc2)c1CNS(=O)(=O)c1cccc(Cl)c1,·,?,140.6,152.5*[activator],126.8,6,·,-0.7,100.0,104.0,100.6,102.5,94.2
Cc1nnc(N(Cc2ccco2)C(=O)c2cccc(C#N)c2)s1,32,100.3,104.4,100.9,103.1,21,·,·,·,·,·,·,·
CCCOC(=O)c1ccc(OC(=O)c2ccco2)cc1,11,136.6,i,175.7*[activator],122.1,12,·,-0.9,99.5,92.0,100.8,99.9,102.1
O=C(O)CCSc1nnc(SCC(=O)NCC(F)(F)F)s1,4,85.3,8.8*,92.9,72.3,5,92.9*,-1.9,103.3,105.7,101.5,103.0,100.5
Cc1cccc(N2CCN(Cc3nc(-c4cccc(Oc5ccccc5)c4)oc3C)CC2)n1,13,104.0,108.7,103.5,100.7,14,·,·,·,·,·,·,·
